Laboratory results taken from PubChem BioAssay AID504370 (National Center for Advancing Translational Sciences (NCATS), 2011).
This is one part of the list. Results filed as inconclusive are left out. Calls of active or inactive are those of the source. Calls follow the shape of the dose curve; as a rule, active = well fitted inhibition curve with a large enough effect; inconclusive = small, poorly fitted or top-dose-only effect; inactive = flat fitted curve, though single readings scatter.

Assay: qHTS Assay for Compounds Blocking the Interaction Between CBF-beta and RUNX1 for the Treatment of Acute Myeloid Leukemia: ME-1 cellular proliferation
Conditions: ME-1 cell proliferation, ATP luminescence, 48 h; series mostly up to 56.1 µM; activity change, negative = inhibition: at the top concentration
From the text: NIH Chemical Genomics Center [NCGC]
NIH Molecular Libraries Probe Production centers Network [MLPCN]
Assay Submitter (PI): Paul Liu
Core Binding Factor (CBF) abnormalities are associated with 20-25% of all acute myeloid leukemias (AML), of which 5-10% are further sub classified as acute myelomonocytic leukemia with eosinophilia, also known as M4Eo in the FAB classification scheme. This subtype of leukemia is usually associated with chromosome 16 inversion (p13:q22). Chromosome 16 inversion results in formation of the fusion oncogene CBFB-MYH11, which encodes the fusion protein CBF-beta-SMMHC.
It has been hypothesized that the interference of CBF-beta and RUNX1 binding could have therapeutic implications for patients with CBF mediated leukemias. We developed a CBF-beta and RUNX1 binding assay in AlphaScreenTM format and optimized it for high throughput screening to search for inhibitors. The goal of this project is to screen MLPCN's compound collection (MLSMR) for identifying the inhibitors of the interaction between CBF-beta and RUNX1 proteins as research probes. If these probes work well in the animal models, the ultimate goal of this project is to development a new drug treatment for this disease.
The present assay assesses compounds ability to slow cellular proliferation in a CBFb dependent cell line, ME-1.
2uL/well media was dispensed per well into 1536-well white solid-bottom plates using Multidrop Combi dispenser. Subsequently, 23 nL/well compound solutions or DMSO controls were dispensed to the assay plates via a pintool workstation. The cells were grown in T225 flasks to 70% confluence under a standard cell culture condition (ATCC), detached with 0.25% Trypsin/EDTA, and seeded at 250 cells/well in 5uL medium (Dulbecco's Modified Eagle Medium, 10% fetal bovine serum, 1x penicillin/streptomycin).

Activity change, negative = inhibition, inactive:
N#Cc1ccc(C(c2ccc(C#N)cc2)n2cncn2)cc1 -9.58% [at 25.6 µM]
O=C(OCC1O[C@@H](OC(=O)c2cc(O)c(O)c(O)c2)[C@@H](OC(=O)c2cc(O)c(O)c(O)c2)[C@@H](OC(=O)c2cc(O)c(O)c(O)c2)[C@@H]1OC(=O)c1cc(O)c(O)c(O)c1)c1cc(O)c(O)c(O)c1 (stereo not given in full) -15.4%
CC[N+](C)(CC)CCC[n+]1c(-c2ccccc2)c2cc(N)ccc2c2ccc(N)cc21 -22.9%
CC(C)C(N)C(=O)OCCOCn1cnc2c(=O)[nH]c(N)nc21 (stereo not given) -4.01%
COc1cc(C(=S)NCc2ccccc2)cc(Br)c1O 3.26% [at 25.6 µM]
